# Screening results: PubChem BioAssay, several laboratories
# KKLEB cytotox – counter-screen for CF NF-kB inhibitors: cytotoxicity. KKLEB CF airway cells viability, ATPlite luminescence, overnight; active compounds read low; cells stimulated with P. aeruginosa culture filtrate. activity change (cytotoxicity), % at 5 µM. 0.36% of 360,000 active;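 active = corrected activity change at or below -50% at 5 µM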
# Shn3 3UTR inh – inhibitors of Schnurri-3 3'UTR reporter in osteoblasts. inhibition, % at 12.5 µM. 0.52% of 360,000 active. AID 588674. Clone20 osteoblast Shn3 3'UTR firefly luciferase, 24 h;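 active = mean inhibition of at least 75% with every replicate also reaching 75%; inconclusive = mean inhibition at least 75% but some replicate below; inactive = mean inhibition below 75%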;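 also: 0% = median of neutral control wells and 100% = pilot-screen positive control compound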
# LMP1 NFkB inh – inhibitors of Epstein-Barr LMP1-induced NF-kappaB reporter; LMP1-induced NF-kappaB luciferase reporter cells, luminescence; inhibition, % at 12.5 µM; 0.69% of 350,000 active; AID 504558; in the data active = inhibition above about 41%; inconclusive = no clear call, values can overlap the other calls;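 also: 0% = neutral control wells and 100% = reference inhibitor control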
# CF NFkB block – cystic fibrosis NF-kB activation inhibition; KKLEB NF-kB-GFP reporter, PAF-induced, GFP fluorescence overnight; inhibition, % at 5 µM; 0.86% of 360,000 active;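 active = at least 50% inhibition at 5 µM, scaled per plate between neutral and stimulator controls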;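 also: PAF is a Pseudomonas aeruginosa culture filtrate used as stimulus; plate controls were PAF-stimulated DMSO wells for no effect and unstimulated DMSO wells for full effect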
# HIF-2a block – inhibitors of HIF-2a. 786-0 RCC cells HIF-2a reporter, luciferase luminescence, overnight. inhibition, % at 18.8 µM. 0.72% of 360,000 active;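 active = inhibition of the luminescence signal of 40% or more relative to plate controls, in a single-dose primary screen at 18.75 µM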
# Peg3 prom inh – inhibitors of Peg3 promoter; HeLa PEG-Prom luciferase reporter, luminescence, overnight; inhibition, % at 20 µM; 1.7% of 360,000 active;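 active = inhibition of at least 50% at 20 µM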
# * hit, by the source's call; ? = inconclusive; nt = no result shown. A selection: hits, their analogues and other compounds. The true share with any hit is near 2.9%.
SMILES,KKLEB cytotox,Shn3 3UTR inh,LMP1 NFkB inh,CF NFkB block,HIF-2a block,Peg3 prom inh
O=C(Nc1ccc(Cl)cc1)c1ccco1,7,-18,57*,2,-220,-195
CN(C)CCCNc1cc(-c2ccccc2)nc2cc(-c3cccc(F)c3)nn12,8,-37,-19,-10,-47,101*
Cc1cc(C)n(-c2nc(NCCCN(C)C)c3c4c(sc3n2)CCCC4)n1,-21,-5,nt,21,-132,48
COc1cc(OC)c(OC)cc1/C=N/NC(=O)c1cccc(S(=O)(=O)N2CCOCC2)c1,2,2,18,9,17,1
CCOC(=O)C(=CNc1cc(Cl)c(-c2ccco2)c(Cl)c1)C(=O)OCC,-2,-17,13,5,-15,-5
O=P(CCCCCCCCCP(=O)(c1ccccc1)c1ccccc1)(c1ccccc1)c1ccccc1,-11,88*,-3,9,14,67*
N#C/C(=N/Nc1ccc(OC(F)(F)F)cc1)C(N)=S,-48,-30,34,64*,-256,-169
O=[N+]([O-])c1cc(S(=O)(=O)Nc2cccc(Cl)c2)ccc1N/N=C/c1ccc(N2CCOCC2)cc1,-10,9,-8,14,7,8
O=C(NCc1ccccc1)c1sc(=S)n2c1[nH]c(=O)c1ccccc12,-19,-17,2,51*,-9,14
O=C(N/N=C/c1cc2c3c(c1O)CCCN3CCC2)c1ccccc1O,-9,82,65*,9,-48,34
O=C(C1CC=CCC1)N1CCCCCC1 (stereo unspecified),1,9,7,27,4,-5
CC(=O)Cc1nsc(Nc2ccc(Cl)cc2)n1,8,-36,-13,11,-201,-154
CC(C)(C)OC(=O)C(Cc1ccc(OC(C)(C)C)cc1)NC(=O)CNC(=O)OCc1ccccc1 (stereo unspecified),9,77,13,14,17,27
O=C(CCCN1C(=O)/C(=C/c2cccs2)SC1=S)Nc1ccccc1O,-1,-3,8,7,4,13
O=[N+]([O-])c1ccc(Nc2ccccc2)c2nonc12,-1,-38,8,4,4,29
COc1ccc(-c2cc(C)no2)cc1S(=O)(=O)Nc1cccc(CN2CCCC2)c1,3,1,2,9,15,-3
S=C(NC1CCCCC1)N1CCN(C2CCCCC2)CC1,2,3,1,-13,15,-8
Cc1nn(CC(=O)Nc2cccc(Cl)c2)c(=O)c2cc(-c3ccccc3)nn12,-5,21,2,16,1,48
C/C(=N\Nc1ccc(C(=O)c2c(C)cc3ccccn23)cc1[N+](=O)[O-])c1ccc(O)cc1,-62*,57,0,69*,12,26
O=C(OCCN=C1NS(=O)(=O)c2ccccc21)c1ccco1,14,-2,6,5,18,-5
CC1OC(CC(=O)O)CC2=C1C(=O)c1c(O)cccc1C2=O (stereo unspecified),-105*,99*,88*,101*,87*,100*
COc1ccc(N2CCN(C(=O)Cn3cncn3)CC2)cc1,4,11,4,9,19,8
COC(=O)C1=NNC2(c3ccc(C)cc3)C(=O)N(c3ccc(C)cc3)C(=O)C12 (stereo unspecified),2,0,2,14,7,2
CC(C)(C)C(=O)NC(=S)NNC(=O)c1ccc(-c2ccccc2)cc1,-18,94*,34,56*,-12,40
Cc1c(Cl)cc(-n2cnnn2)cc1[N+](=O)[O-],3,-2,-6,-23,13,11
SMILES,KKLEB cytotox,Shn3 3UTR inh,LMP1 NFkB inh,CF NFkB block,HIF-2a block,Peg3 prom inh
Nc1ccn([C@@H]2O[C@H](CO)[C@@H](O)[C@@H]2O)c(=O)n1,5,76,53*,-24,-7,23
CC(=O)Nc1ccc(-n2nnnc2SCC(=O)N2CCN(C(=O)c3ccco3)CC2)cc1,-15,3,-7,8,11,3
CC1=NC(=O)C(N=Nc2cccc(C(=O)O)c2)N1c1ccccc1 (stereo unspecified),-1,-7,37,2,54*,47
COc1ccc(O)c(/C=N/Nc2nc(Nc3ccccc3)nc(-n3nc(C)cc3C)n2)c1,6,65,62*,74*,-156,22
COc1cnc(-c2ccccn2)nc1N(C)c1ccccc1,-17,89*,12,-3,-173,-50
Cc1cc(C)c(S(=O)(=O)N2CCN(C(=O)c3ccccc3OCc3c(C)noc3C)CC2)c(C)c1,-6,20,46*,12,24,5
COC(=O)C[C@H]1c2ccccc2S(=O)(=O)N1Cc1ccc(OC)cc1,9,-38,-14,-6,12,7
COc1ccc(NC(=O)CCN2C(=O)c3ccccc3C2=O)c(OC)c1,-1,-1,36,21,13,15
COCCNC(=O)C(=O)Nc1cc2c3c(c1)CCC(=O)N3CCC2,-10,8,-2,-1,8,1
CN(CCOc1ccc(Cl)cc1)C(=O)c1cccc(S(=O)(=O)N2CCN(c3ccc(F)cc3)CC2)c1,2,89*,3,-6,13,18
Cc1cnc(NC(=O)CC2CCCC2)s1,-3,-37,-39,14,-184,-215
COc1ccccc1CNc1nc(NCc2ccc3occc3c2)c2sccc2n1,-18,71,nt,13,9,90*
COC(=O)C1=CN(c2ccc(OC)cc2)C(N)=C(C#N)C1c1ccc(OC)cc1 (stereo unspecified),nt,nt,nt,nt,-19,nt
COc1ccc(C(=O)NCCS(=O)(=O)N2CCN(C(=O)c3ccco3)CC2)cc1,6,11,3,-11,-1,-8
Cc1ccc2[nH]c3c(c2c1)CCCC3NCCO (stereo unspecified),3,-3,1,-5,13,52*
CN(C(=O)COC(=O)c1cc(S(=O)(=O)N2CCOCC2)c(Cl)cc1Cl)C1CCS(=O)(=O)C1 (stereo unspecified),-1,-9,-9,-3,6,16
Cc1ccc(C(=O)N2CCCC(Nc3ccc(C(C)C)cc3)C2)cn1 (stereo unspecified),7,-9,11,11,1,0
O=C(CCN1C(=O)/C(=C/c2ccccc2)SC1=S)NNC(=O)c1ccncc1,6,-9,-4,7,13,1
COc1ccc(NC(=O)C[C@H]2C(=O)N(CCc3ccccc3)C[C@@H]2c2ccc(OC)cc2)cc1,-12,-8,44*,3,-49,-53
CC/C(=C/c1ccccc1)c1cccc2[nH]c3c(OC)cccc3c12,-11,86*,-7,14,-12,-10
Cc1ccc(-c2cc(C(=O)Nc3ccc(S(=O)(=O)N4CC(C)OC(C)C4)cc3)[nH]n2)c(O)c1 (stereo unspecified),-8,37,26,13,21,43
